# Reference: article PMC7862700, “An all-to-all approach to the identification of sequence-specific readers for epigenetic DNA modifications on cytosine”
# Legend:
# Assay in all cases: DAPPL (digital affinity profiling via proximity ligation, sequencing); 10 mM Tris-HCl pH 7.5, 50 mM NaCl, 1 mM DTT, 4% glycerol, room temperature, 30 min; GST-TFs on glutathione beads, 16-mer random dsDNA library, 0.1% formaldehyde crosslink after washing; high values mean tight binding
# Settings in all cases: protein: recombinant; tags: N-terminal GST; dsDNA, one strand shown
# [1] = molecular target: T1, FLI1 (Homo sapiens, UniProt Q01543 1-452)
# T1 sequence: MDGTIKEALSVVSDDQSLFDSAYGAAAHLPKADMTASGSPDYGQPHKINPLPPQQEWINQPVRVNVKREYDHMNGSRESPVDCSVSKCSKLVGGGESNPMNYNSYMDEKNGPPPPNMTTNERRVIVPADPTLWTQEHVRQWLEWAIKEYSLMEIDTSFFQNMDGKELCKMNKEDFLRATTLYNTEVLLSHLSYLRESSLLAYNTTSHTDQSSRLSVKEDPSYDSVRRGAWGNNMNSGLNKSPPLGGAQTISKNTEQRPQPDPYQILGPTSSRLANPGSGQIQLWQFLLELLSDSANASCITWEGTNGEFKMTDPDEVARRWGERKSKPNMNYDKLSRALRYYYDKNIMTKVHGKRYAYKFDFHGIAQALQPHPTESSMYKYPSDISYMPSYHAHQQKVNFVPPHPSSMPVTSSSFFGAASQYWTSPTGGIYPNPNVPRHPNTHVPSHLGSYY
# Summary of the method: (§1)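 Human transcription factors carrying a GST fusion were produced in yeast, bound to glutathione beads, tagged with DNA barcodes and pooled together with a tag-only sample. Each pool was held with 200 nmole of a random double-stranded 16-mer DNA library in Tris/NaCl/DTT/glycerol buffer for 30 min at room temperature, then washed, crosslinked in 0.1% formaldehyde, proximity-ligated with BsaI/T4 ligase (1 h, 37 °C), PCR-amplified and sequenced on an Illumina NextSeq500. Binding signal is the read frequency of each hexamer for a given factor divided by its frequency in the tag-only sample.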
# [2] = molecular target: T2, ELK1 (Homo sapiens, UniProt P19419 1-428)
# T2 sequence: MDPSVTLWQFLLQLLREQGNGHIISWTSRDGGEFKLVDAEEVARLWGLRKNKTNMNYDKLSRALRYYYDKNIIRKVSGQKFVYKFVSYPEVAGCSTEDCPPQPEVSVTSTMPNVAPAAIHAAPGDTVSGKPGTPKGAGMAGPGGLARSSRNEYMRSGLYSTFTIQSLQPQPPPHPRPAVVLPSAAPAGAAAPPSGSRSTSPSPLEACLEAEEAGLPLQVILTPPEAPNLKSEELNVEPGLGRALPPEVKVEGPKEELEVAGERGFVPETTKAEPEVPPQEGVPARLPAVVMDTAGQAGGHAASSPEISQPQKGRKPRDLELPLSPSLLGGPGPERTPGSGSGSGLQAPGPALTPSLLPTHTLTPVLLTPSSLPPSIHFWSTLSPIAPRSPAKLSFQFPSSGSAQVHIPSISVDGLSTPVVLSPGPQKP
# Summary of the method: as §1
# [3] = molecular target: T3, GABPA (Homo sapiens, UniProt Q06546 1-454)
# T3 sequence: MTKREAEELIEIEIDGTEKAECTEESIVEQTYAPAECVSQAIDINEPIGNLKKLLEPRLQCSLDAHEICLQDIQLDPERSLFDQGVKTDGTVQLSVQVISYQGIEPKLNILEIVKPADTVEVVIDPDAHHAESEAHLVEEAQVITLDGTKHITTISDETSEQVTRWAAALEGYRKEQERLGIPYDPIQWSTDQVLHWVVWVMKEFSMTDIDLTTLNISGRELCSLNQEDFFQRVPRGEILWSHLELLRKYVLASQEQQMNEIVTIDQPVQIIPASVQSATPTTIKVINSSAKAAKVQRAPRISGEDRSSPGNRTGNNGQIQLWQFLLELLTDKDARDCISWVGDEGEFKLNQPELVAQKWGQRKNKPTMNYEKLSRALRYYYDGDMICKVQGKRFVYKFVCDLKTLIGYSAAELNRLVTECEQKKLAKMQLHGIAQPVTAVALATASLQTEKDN
# Summary of the method: as §1
# [4] = molecular target: T4, ERG (Homo sapiens, UniProt P11308 1-479)
# T4 sequence: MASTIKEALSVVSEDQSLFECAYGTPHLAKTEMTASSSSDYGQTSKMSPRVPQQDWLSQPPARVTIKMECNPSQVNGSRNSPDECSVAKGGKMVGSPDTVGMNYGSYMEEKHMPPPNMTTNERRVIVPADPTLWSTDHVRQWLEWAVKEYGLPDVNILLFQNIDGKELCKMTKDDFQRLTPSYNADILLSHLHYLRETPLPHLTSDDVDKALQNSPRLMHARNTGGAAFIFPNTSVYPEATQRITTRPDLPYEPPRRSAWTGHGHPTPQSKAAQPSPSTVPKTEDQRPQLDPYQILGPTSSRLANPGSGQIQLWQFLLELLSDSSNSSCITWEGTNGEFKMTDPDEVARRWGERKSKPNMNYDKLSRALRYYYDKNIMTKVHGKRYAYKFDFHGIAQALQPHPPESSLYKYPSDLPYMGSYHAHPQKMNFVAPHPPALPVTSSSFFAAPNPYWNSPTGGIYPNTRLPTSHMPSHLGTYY
# Summary of the method: as §1
# [5] = molecular target: ELF1 (Homo sapiens, UniProt P32519 1-619)
# Summary of the method: as §1
# [6] = molecular target: T5, EHF (Homo sapiens, UniProt Q9NZC4 1-300)
# T5 sequence: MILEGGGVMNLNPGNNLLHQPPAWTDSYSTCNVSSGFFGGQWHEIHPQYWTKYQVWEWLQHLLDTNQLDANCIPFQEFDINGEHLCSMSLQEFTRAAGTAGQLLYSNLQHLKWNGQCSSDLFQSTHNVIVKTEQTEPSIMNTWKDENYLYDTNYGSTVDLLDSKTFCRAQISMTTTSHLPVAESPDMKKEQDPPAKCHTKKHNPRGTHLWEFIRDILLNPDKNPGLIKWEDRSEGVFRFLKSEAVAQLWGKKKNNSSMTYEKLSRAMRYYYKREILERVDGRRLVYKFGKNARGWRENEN
# Summary of the method: as §1
# [7] = molecular target: SPI1 (Homo sapiens, UniProt P17947 1-270)
# Summary of the method: as §1
# [8] = molecular target: SPIB (Homo sapiens, UniProt Q01892 1-262)
# Summary of the method: as §1
# [9] = molecular target: T6, ELK3 (Homo sapiens, UniProt P41970 1-407)
# T6 sequence: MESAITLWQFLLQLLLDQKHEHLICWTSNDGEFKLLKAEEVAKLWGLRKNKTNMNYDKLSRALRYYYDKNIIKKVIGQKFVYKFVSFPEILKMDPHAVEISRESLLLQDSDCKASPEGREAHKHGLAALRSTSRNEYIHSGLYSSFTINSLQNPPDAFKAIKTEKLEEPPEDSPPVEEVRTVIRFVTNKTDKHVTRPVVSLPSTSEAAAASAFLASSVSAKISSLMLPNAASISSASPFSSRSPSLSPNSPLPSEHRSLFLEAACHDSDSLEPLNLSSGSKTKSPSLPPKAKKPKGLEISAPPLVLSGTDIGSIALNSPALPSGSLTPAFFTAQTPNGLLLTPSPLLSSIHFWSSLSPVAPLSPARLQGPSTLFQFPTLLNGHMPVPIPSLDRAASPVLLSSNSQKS
# Summary of the method: as §1
# [10] = molecular target: T7, FEV (Homo sapiens, UniProt Q99581 1-238)
# T7 sequence: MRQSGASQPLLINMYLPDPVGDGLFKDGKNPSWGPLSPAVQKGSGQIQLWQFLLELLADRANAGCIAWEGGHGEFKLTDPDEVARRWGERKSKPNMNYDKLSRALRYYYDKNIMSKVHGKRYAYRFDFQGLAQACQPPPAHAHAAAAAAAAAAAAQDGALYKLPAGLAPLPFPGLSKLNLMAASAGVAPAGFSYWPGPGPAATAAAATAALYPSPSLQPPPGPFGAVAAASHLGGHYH
# Summary of the method: as §1
# [11] = molecular target: ETV5 (Homo sapiens, UniProt P41161 1-510)
# Summary of the method: as §1
# [12] = molecular target: ELF4 (Homo sapiens, UniProt Q99607 1-663)
# Summary of the method: as §1
# [13] = molecular target: ETV1 (Homo sapiens, UniProt P50549 1-477)
# Summary of the method: as §1
# [14] = molecular target: T8, ERF (Homo sapiens, UniProt P50548 1-548)
# T8 sequence: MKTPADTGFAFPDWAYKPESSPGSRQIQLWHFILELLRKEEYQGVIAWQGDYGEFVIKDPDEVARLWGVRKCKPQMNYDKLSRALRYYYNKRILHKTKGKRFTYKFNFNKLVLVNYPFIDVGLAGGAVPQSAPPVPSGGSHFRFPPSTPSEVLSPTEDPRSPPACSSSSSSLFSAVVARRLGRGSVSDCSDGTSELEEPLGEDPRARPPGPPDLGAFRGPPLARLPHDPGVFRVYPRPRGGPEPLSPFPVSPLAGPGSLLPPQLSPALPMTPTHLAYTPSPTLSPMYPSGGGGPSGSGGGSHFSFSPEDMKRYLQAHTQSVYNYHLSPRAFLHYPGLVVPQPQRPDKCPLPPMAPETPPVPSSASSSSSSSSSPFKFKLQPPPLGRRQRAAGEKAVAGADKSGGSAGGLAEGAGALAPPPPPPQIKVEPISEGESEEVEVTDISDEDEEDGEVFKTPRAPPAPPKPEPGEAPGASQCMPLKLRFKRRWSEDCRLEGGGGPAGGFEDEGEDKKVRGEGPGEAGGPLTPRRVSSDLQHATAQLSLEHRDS
# Summary of the method: as §1
# [15] = molecular target: T9, ETV3L (Homo sapiens, UniProt Q6ZN32 1-361)
# T9 sequence: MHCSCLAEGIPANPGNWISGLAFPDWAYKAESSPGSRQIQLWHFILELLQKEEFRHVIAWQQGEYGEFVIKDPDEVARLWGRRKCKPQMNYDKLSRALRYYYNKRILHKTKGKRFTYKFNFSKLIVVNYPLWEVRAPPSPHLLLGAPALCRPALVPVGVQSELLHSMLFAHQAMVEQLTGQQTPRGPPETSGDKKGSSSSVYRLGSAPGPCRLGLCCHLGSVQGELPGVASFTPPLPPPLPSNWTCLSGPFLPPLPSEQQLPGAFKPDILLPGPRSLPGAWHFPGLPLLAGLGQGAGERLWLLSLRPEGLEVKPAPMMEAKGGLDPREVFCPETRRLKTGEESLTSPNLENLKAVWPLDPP
# Summary of the method: as §1
# [16] = molecular target: T10, ETS2 (Homo sapiens, UniProt P15036 1-469)
# T10 sequence: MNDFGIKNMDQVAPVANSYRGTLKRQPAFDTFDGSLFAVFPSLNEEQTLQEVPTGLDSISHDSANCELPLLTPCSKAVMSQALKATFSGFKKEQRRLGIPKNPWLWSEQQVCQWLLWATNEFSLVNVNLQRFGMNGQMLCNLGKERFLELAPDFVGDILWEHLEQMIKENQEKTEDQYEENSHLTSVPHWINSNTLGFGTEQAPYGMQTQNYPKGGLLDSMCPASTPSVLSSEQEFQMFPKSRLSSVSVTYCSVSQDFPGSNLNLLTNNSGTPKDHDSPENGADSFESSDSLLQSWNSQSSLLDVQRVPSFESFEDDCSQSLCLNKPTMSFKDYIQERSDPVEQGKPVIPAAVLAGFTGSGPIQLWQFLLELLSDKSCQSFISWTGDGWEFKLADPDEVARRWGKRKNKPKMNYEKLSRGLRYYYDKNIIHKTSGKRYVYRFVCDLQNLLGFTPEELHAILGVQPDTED
# Summary of the method: as §1
# [17] = molecular target: T11, SPDEF (Homo sapiens, UniProt O95238 1-335)
# T11 sequence: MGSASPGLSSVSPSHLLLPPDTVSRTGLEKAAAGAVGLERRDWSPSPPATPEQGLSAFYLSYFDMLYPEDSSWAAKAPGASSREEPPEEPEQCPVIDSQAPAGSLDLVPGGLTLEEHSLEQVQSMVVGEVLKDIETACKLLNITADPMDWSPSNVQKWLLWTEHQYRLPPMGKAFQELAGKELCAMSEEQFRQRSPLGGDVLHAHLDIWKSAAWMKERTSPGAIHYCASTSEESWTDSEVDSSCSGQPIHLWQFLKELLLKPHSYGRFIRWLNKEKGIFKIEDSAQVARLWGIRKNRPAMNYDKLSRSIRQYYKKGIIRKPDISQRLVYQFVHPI
# Summary of the method: as §1
# [18] = molecular target: T12, ETV3 (Homo sapiens, UniProt P41162-2 1-143)
# T12 sequence: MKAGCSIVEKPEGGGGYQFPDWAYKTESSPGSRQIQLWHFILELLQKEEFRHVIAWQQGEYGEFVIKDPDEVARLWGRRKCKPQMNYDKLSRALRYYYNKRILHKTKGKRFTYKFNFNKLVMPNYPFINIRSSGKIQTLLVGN
# Summary of the method: as §1
# [19] = molecular target: ETV6 (Homo sapiens, UniProt P41212 1-452)
# Summary of the method: as §1
# Sequence of ELF4 (Q99607 whole entry): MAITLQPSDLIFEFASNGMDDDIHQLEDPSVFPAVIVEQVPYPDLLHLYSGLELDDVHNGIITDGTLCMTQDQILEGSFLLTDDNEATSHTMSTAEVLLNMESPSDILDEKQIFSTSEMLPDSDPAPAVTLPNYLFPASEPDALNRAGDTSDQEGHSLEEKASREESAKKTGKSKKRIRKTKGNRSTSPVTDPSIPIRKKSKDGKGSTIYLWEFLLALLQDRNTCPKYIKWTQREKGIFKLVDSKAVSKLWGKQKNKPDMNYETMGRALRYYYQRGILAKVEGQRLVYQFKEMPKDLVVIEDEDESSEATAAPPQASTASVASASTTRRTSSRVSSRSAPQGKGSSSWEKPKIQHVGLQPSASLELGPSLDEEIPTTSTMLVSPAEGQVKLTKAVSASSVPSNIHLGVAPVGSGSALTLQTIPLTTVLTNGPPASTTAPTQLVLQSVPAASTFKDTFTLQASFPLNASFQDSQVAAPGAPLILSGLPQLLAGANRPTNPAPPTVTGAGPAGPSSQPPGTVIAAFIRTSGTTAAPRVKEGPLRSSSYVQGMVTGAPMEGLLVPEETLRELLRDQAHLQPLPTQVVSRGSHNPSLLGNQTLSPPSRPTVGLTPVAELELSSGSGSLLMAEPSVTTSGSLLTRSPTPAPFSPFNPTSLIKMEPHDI
# Sequence of SPIB (Q01892 whole entry): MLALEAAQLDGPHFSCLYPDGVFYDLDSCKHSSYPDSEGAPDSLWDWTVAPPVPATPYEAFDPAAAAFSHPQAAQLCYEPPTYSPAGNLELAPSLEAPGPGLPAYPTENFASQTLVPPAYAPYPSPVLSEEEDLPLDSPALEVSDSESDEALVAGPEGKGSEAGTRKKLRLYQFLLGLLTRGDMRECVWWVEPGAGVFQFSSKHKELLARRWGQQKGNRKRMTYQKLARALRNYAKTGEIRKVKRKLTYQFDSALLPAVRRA
# Sequence of ETV1 (P50549 whole entry): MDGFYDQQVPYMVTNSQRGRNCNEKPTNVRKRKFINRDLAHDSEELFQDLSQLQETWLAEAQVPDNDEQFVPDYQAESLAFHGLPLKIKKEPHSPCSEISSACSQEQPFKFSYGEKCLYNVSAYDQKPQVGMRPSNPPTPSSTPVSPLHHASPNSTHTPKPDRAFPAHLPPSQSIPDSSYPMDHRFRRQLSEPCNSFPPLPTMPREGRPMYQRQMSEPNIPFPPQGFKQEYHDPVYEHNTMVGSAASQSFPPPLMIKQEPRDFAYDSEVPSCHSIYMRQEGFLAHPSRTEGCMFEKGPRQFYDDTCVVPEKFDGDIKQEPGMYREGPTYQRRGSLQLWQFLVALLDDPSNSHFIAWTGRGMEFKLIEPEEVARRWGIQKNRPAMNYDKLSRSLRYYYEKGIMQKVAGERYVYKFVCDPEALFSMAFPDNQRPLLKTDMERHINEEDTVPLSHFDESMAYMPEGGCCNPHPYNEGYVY
# Sequence of ETV5 (P41161 whole entry): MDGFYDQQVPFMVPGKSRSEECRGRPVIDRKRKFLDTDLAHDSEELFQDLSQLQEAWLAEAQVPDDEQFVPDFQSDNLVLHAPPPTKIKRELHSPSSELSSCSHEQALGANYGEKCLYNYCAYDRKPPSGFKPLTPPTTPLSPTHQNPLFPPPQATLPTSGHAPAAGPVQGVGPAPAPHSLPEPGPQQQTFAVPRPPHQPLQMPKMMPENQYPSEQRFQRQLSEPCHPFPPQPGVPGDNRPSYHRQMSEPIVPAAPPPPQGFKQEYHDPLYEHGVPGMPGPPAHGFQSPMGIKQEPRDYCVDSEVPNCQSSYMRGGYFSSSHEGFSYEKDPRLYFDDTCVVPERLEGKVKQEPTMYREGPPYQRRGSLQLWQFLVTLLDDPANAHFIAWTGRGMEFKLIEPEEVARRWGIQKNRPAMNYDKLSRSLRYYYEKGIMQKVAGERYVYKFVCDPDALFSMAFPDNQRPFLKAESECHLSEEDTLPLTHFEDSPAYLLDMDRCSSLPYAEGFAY
# Sequence of ETV6 (P41212 whole entry): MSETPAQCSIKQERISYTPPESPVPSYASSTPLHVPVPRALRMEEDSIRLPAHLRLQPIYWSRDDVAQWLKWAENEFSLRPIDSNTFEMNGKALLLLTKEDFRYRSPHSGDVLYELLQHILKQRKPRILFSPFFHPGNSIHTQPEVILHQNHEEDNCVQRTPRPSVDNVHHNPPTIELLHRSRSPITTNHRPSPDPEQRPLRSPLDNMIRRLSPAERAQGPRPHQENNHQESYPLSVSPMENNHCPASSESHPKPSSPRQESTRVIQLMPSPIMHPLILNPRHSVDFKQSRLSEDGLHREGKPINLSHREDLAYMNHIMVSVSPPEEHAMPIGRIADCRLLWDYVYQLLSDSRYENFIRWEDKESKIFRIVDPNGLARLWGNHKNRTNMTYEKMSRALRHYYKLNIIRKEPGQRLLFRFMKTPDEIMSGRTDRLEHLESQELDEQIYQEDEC
# Sequence of ELF1 (P32519 whole entry): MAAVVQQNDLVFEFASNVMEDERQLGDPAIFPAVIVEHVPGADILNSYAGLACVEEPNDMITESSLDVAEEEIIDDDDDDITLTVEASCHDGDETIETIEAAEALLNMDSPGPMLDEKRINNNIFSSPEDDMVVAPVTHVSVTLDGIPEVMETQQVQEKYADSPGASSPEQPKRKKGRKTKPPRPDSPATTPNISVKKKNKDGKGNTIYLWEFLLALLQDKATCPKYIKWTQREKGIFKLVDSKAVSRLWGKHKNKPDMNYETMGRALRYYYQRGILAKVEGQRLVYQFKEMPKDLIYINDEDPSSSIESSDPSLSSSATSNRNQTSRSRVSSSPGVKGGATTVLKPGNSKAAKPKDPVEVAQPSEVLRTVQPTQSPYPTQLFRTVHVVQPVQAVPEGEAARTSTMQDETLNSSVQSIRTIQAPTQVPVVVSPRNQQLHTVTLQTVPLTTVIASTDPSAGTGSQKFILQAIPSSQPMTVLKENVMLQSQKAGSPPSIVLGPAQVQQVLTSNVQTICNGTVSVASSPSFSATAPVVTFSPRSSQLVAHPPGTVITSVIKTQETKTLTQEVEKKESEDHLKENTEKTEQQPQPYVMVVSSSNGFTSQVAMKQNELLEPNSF
sequence,measurement,setting,value
CATGAC,binding signal,[1],"1.23 fold enrichment (6-mer frequency, TF over GST control)"
same,binding signal,[2],"1.18 fold enrichment (6-mer frequency, TF over GST control)"
same,binding signal,[3],"1.34 fold enrichment (6-mer frequency, TF over GST control)"
same,binding signal,[4],"1.14 fold enrichment (6-mer frequency, TF over GST control)"
same,binding signal,[5],"1.18 fold enrichment (6-mer frequency, TF over GST control)"
same,binding signal,[6],"1.25 fold enrichment (6-mer frequency, TF over GST control)"
same,binding signal,[7],"1.28 fold enrichment (6-mer frequency, TF over GST control)"
same,binding signal,[8],"1.16 fold enrichment (6-mer frequency, TF over GST control)"
same,binding signal,[9],"1.17 fold enrichment (6-mer frequency, TF over GST control)"
same,binding signal,[10],"1.17 fold enrichment (6-mer frequency, TF over GST control)"
same,binding signal,[11],"1.24 fold enrichment (6-mer frequency, TF over GST control)"
same,binding signal,[12],"1.28 fold enrichment (6-mer frequency, TF over GST control)"
same,binding signal,[13],"1.13 fold enrichment (6-mer frequency, TF over GST control)"
same,binding signal,[14],"1.18 fold enrichment (6-mer frequency, TF over GST control)"
same,binding signal,[15],"1.13 fold enrichment (6-mer frequency, TF over GST control)"
same,binding signal,[16],"1.2 fold enrichment (6-mer frequency, TF over GST control)"
same,binding signal,[17],"1.2 fold enrichment (6-mer frequency, TF over GST control)"
same,binding signal,[18],"1.13 fold enrichment (6-mer frequency, TF over GST control)"
same,binding signal,[19],"1.18 fold enrichment (6-mer frequency, TF over GST control)"
